Screening results deposited in PubChem by National Center for Advancing Translational Sciences (NCATS).
BAZ2B inh: qHTS Assay for Inhibitors of BAZ2B | AlphaScreen BAZ2B-H3K14Ac peptide displacement | AID 504333, 2011 | Bromodomain adjacent to zinc finger domain protein 2B (Homo sapiens), Q9UIF8 | 360,000 compounds, 4.4% hits | Potency, µM (series often up to 114 µM), most hits filed as inhibitors; also: nearly all actives have a fitted effect of over 60% in size
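Protein-peptide AlphaScreen: BAZ2B 50 nM, b-H3K14Ac 50 nM, 1x PBS pH 7.4 + 0.01% Tween-20. Preincubation 30 min RT; cpd 30 min RT (top 110 uM); beads 20 min RT, light-protected.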
JMJD2A Tudor: qHTS Assay for Inhibitors of JMJD2A-Tudor Domain; 390,000 compounds, 4.4% hits; Lysine-specific demethylase 4A (Homo sapiens), O75164; Potency, µM (top dose mostly 114 µM), most hits filed as inhibitors; AlphaScreen JMJD2A-Tudor / H3K4me3 peptide binding; also: nearly all actives have a fitted effect of over 50% in size
12-LOX inh: Primary qHTS assay for inhibitors of human arachidonate 12S-lipoxygenase (ALOX12): Round 2; Polyunsaturated fatty acid lipoxygenase ALOX12 (Homo sapiens), P18054; purified 12hLO, xylenol orange hydroperoxide absorbance; Potency, µM (titrated, usually from 108 µM), actives largely listed as inhibitors; 580,000 compounds, 1.1% hits; AID 1671190, 2021
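Hydroperoxide product was detected by ferrous iron/xylenol orange as the 573 to 405 nm absorbance ratio. Arachidonic acid at 40 uM (final) was turned over for 30 min at room temperature by 150 nM human 12hLO, pH 7.0 Hepes buffer, after 15 min compound preincubation.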
Sfp PPTase inh: qHTS Assay for Inhibitors of Bacillus subtilis Sfp phosphopantetheinyl transferase (PPTase). Biochemical Sfp PPTase activity, qHTS. 310,000 compounds, 3.5% hits. Potency, µM, most hits filed as inhibitors. 4'-phosphopantetheinyl transferase ffp (Bacillus subtilis), Q9F4F7;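 also: the enzyme is Sfp with the accession as filed and its product quenches rhodamine fluorescence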
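Buffer: 50 mM Hepes-Na pH 7.6, 10 mM MgCl2, 0.01% Nonidet P-40, 0.01% BSA. Enzyme 15 nM, pre-exposed to compound 15 min; substrates then added and fluorescence change tracked over 30 min.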
HP1b binding inh: HTS for Inhibitors of HP1-beta Chromodomain Interactions with Methylated Histone Tails; 390,000 compounds, 0.56% hits; Chromobox protein homolog 1 (Homo sapiens), P83916; Potency, µM (highest dose often 114 µM), most hits filed as inhibitors; AlphaScreen HP1-beta / biotin-H3K9me3 peptide binding; also: nearly all actives have a fitted effect of over 70% in size
Target sequence (P83916 whole entry, looked up): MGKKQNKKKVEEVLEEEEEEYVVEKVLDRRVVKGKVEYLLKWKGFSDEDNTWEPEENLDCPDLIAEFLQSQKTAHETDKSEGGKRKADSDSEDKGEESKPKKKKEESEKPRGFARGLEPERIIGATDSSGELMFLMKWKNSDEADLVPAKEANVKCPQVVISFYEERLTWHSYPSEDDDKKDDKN
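HP1-beta protein (50 nM final) preincubated 30 min at room temperature with biotinylated H3(1-18)K9me3 peptide (50 nM) in PBS pH 7.4, 0.01% Tween-20, then compound added for 30 min. AlphaScreen streptavidin donor/nickel chelate acceptor beads (10 ug/mL final), 30 min dark, luminescence read.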
G9a inh: qHTS Assay for Inhibitors of Histone Lysine Methyltransferase G9a; AID 504332, 2011; Potency, µM (titrated, usually from 102 µM), usual class: inhibitors; 350,000 compounds, 8.8% hits; G9a H3K9 monomethylation, AlphaScreen, 2 h; also: nearly all actives have a fitted effect of over 75% in size
Target sequence (Q96KQ7 913-1193 limits assumed): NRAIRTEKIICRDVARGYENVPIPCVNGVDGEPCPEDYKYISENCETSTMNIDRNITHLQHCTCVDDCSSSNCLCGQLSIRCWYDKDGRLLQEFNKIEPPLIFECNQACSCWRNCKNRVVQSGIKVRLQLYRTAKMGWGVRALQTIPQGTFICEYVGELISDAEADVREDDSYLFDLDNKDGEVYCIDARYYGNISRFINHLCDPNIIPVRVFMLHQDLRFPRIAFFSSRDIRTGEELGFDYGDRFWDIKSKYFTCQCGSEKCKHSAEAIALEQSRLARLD
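Signal arises when biotinylated H3K9 peptide, once monomethylated, bridges streptavidin donor and antibody-captured acceptor beads. Enzyme at 20 nM was preincubated 15 min with test compounds; peptide 500 nM and SAM 20 uM then reacted for 2 h.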
Hits are given with their value; [ ] = remark or other dose. Most compounds without a hit are left out; they make up all but 8.7% or so of the library. Calls follow the shape of the dose curve; as a rule, active = well fitted curve in the direction sought with a large enough effect; inconclusive = small, poorly fitted or top-dose-only effect, or another doubt; inactive = no such curve, though single readings can be large; an effect the other way counts as inactive or inconclusive.

`COc1cccc(C2=NN(C(=O)c3cccs3)C(O)(C(F)(F)F)C2)c1` (configuration not stated) gave BAZ2B inh inactive, JMJD2A Tudor inactive, 12-LOX inh inconclusive, Sfp PPTase inh 45µM, HP1b binding inh inactive and G9a inh inactive.
Screening Cc1cc(O)cc2c1C(=O)/C(=C/c1ccco1)O2 returned BAZ2B inh inconclusive, JMJD2A Tudor inconclusive, 12-LOX inh inconclusive, Sfp PPTase inh inactive, HP1b binding inh inactive and G9a inh inconclusive.
Fc1ccc(CN2Cc3[nH]cnc3C[C@H]2c2nc(-c3ccc(F)c(Cl)c3)no2)cc1 was read as 12-LOX inh inactive.
CCN(CC)S(=O)(=O)c1ccc(N2CCOCC2)c(NS(=O)(=O)c2ccc(C(C)C)cc2)c1 was read as BAZ2B inh inactive, JMJD2A Tudor 25.1µM, 12-LOX inh inactive, Sfp PPTase inh inactive, HP1b binding inh inconclusive and G9a inh inactive.
For COC(=O)c1cc(C(=O)c2cc(F)ccc2O)cn2c(=O)c3c(C)c(C)sc3nc12 the results were BAZ2B inh inactive, JMJD2A Tudor 40µM, 12-LOX inh inactive, Sfp PPTase inh inactive, HP1b binding inh inactive and G9a inh inconclusive.
For CCOc1ccccc1Nc1sc(C(=O)c2ccccc2)c(N)c1C(=O)NCCc1ccccc1 the results were BAZ2B inh inactive, JMJD2A Tudor inactive, 12-LOX inh inactive, HP1b binding inh inactive and G9a inh inconclusive.
`O=C(CSc1nc2ncc(Br)cc2[nH]1)c1cccc([N+](=O)[O-])c1` gave BAZ2B inh inactive, JMJD2A Tudor inactive, 12-LOX inh inactive, Sfp PPTase inh inactive, HP1b binding inh inactive and G9a inh 45µM.
For CCC(CC)=N/N=C/c1c(O)n(CC)c2cc(C3=NNC(=O)CC3)ccc12 the results were BAZ2B inh inactive, JMJD2A Tudor inactive, 12-LOX inh inactive, Sfp PPTase inh inconclusive, HP1b binding inh inactive and G9a inh 3.5µM.
For COC(=O)c1ccc(NC(=O)c2cc3sccc3n2C)cc1 the results were BAZ2B inh inconclusive, JMJD2A Tudor inactive, 12-LOX inh inactive, Sfp PPTase inh 44.7µM, HP1b binding inh inactive and G9a inh 70.8µM.
Screening Cc1cc(CNC(=O)Cn2nc(C)c([N+](=O)[O-])c2C)c2ccccc2n1 returned BAZ2B inh inactive, JMJD2A Tudor inactive, 12-LOX inh inactive, Sfp PPTase inh inactive, HP1b binding inh inactive and G9a inh 35µM.
For O=C(Nc1nc(-c2ccccc2)cs1)C1COc2ccccc2O1 (configuration not stated) the results were BAZ2B inh inactive, JMJD2A Tudor inactive, 12-LOX inh inactive, Sfp PPTase inh inactive, HP1b binding inh inactive and G9a inh inactive[12.7 µM].
O=S1(=O)CCC(NC2CCCC2)C1 (configuration not stated) was read as BAZ2B inh inactive, JMJD2A Tudor inactive, 12-LOX inh inactive, Sfp PPTase inh inactive, HP1b binding inh inactive and G9a inh inactive.
Screening Cc1nc2sc3c(c2c(=O)o1)CCCC3 returned BAZ2B inh inactive, JMJD2A Tudor inactive, 12-LOX inh inconclusive, Sfp PPTase inh 40µM, HP1b binding inh inactive and G9a inh 45µM.
For O=C(Nc1ccccc1)N(CCN1CCOCC1)Cc1cccc(Cl)c1 the results were BAZ2B inh inactive, JMJD2A Tudor inactive, 12-LOX inh inactive, Sfp PPTase inh inactive, HP1b binding inh inactive and G9a inh inactive.
Screening CC(C)(c1ccccc1)c1cccc(C(C)(C)c2ccccc2)c1O returned 12-LOX inh inactive.
Screening CCC(CN(C)C)Oc1cc(NCc2ccccc2)c2ncn(C(C)C)c2c1 (configuration not stated) returned JMJD2A Tudor 89µM and HP1b binding inh inactive.
For O=C(c1ccc(S(=O)(=O)NCc2cccs2)cc1)N1CCCC1 the results were 12-LOX inh inactive.
`O=C(CN1C(=O)NC2(CCCCC2)C1=O)Nc1cc(C(F)(F)F)ccc1N1CCOCC1` gave BAZ2B inh inactive, JMJD2A Tudor inactive, 12-LOX inh inactive, HP1b binding inh inactive and G9a inh 50µM.
CN(C)c1cccc2c1c(NC(=O)Nc1ccc(F)cc1F)nn2C was read as BAZ2B inh inactive, JMJD2A Tudor inactive, 12-LOX inh inconclusive, Sfp PPTase inh inconclusive, HP1b binding inh inactive and G9a inh inconclusive.
Screening CN(Cc1cccs1)C(=O)CCc1c[nH]c2ccccc12 returned BAZ2B inh inactive, JMJD2A Tudor inactive, 12-LOX inh inactive, Sfp PPTase inh inactive, HP1b binding inh inactive and G9a inh inactive.
Cn1nccc1C(=O)N1CCCC(Cc2noc(-c3ccccn3)n2)C1 (configuration not stated) was read as 12-LOX inh inactive.
For CCOCCn1c(-n2nc(C)cc2C)nc2c1c(=O)n(CCOC)c(=O)n2C the results were 12-LOX inh inactive.
For CN(C)S(=O)(=O)N1CCC(Oc2ccc(C(=O)N3CCCCCCC3)cc2)CC1 the results were BAZ2B inh 56µM, JMJD2A Tudor inactive, 12-LOX inh inactive, Sfp PPTase inh inactive, HP1b binding inh inactive and G9a inh inconclusive.
For CC(=O)C1=C(O)C(=O)N(CCC(=O)O)C1c1ccccc1[N+](=O)[O-] (configuration not stated) the results were BAZ2B inh inconclusive, JMJD2A Tudor inactive, 12-LOX inh inconclusive, Sfp PPTase inh 11.2µM, HP1b binding inh inactive and G9a inh inactive.
Screening COc1cccc(CNC(=O)[C@@H]2C[C@@H](O)CN2C2CCN(C(=O)CCc3ccccc3)CC2)c1 returned 12-LOX inh inactive.
For COc1ccc(NC(=O)c2cc(-c3ccco3)nc3ccccc23)cc1S(=O)(=O)N1CCOCC1 the results were BAZ2B inh 45µM, JMJD2A Tudor inconclusive, 12-LOX inh inactive, Sfp PPTase inh 5µM and HP1b binding inh inconclusive.
For Cc1c(C(=O)OC(C)C)sc(N)c1C(=O)OC(C)C the results were BAZ2B inh inactive, JMJD2A Tudor inactive, 12-LOX inh inactive, Sfp PPTase inh inactive, HP1b binding inh inactive and G9a inh inconclusive.
For Cc1nc(Oc2ccccc2Cl)c2c3c(sc2n1)CCC3 the results were 12-LOX inh inactive.
Screening CCCCC(=O)NNC(=S)NC(=O)c1cccc([N+](=O)[O-])c1 returned BAZ2B inh inconclusive, JMJD2A Tudor 22.4µM, 12-LOX inh inconclusive, Sfp PPTase inh inactive and HP1b binding inh inconclusive.
O=C(CSc1ccccn1)N[C@@H]1CCOC[C@H]1OCc1cscn1 was read as 12-LOX inh inactive.
`CC1CCN(S(=O)(=O)c2ccc(NC(=O)C3CSC4(C)CCC(=O)N34)cc2)CC1` (configuration not stated) gave BAZ2B inh inconclusive, JMJD2A Tudor 79µM, 12-LOX inh inactive, HP1b binding inh inactive and G9a inh inconclusive.
